Test results: the supplement of paper PMC6411743
± gives the standard deviation of the averaged measurements. Targets with the largest changes are over-represented here; the source holds about 5,400 in all.

Target: T1, UniProt P35613|P35613-2
T1 sequence (whole entry): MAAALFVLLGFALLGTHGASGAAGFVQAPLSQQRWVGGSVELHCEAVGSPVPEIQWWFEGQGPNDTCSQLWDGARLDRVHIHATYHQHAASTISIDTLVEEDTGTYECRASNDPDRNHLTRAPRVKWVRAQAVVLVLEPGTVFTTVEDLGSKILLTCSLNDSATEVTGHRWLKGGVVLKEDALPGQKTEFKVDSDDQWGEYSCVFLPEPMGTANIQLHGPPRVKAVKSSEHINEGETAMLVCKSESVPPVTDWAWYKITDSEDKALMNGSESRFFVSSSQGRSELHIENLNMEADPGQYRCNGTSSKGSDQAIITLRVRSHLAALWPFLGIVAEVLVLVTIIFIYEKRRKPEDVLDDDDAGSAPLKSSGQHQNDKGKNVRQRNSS
Assay: NP40-soluble protein abundance relative to vehicle (solubility fold change) (ratio); higher = more soluble protein in presence of GTP
Description: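 Solubility proteome profiling in Jurkat crude lysate. Lysate was treated with Mg-GTP (0.1-10 mM) for 10 min at room temperature and 3 min at 37 °C, then solubilised with 0.8% NP40 and benzonase, followed by ultracentrifugation. Proteins were quantified by TMT10 LC-MS/MS; the value is the NP40-soluble abundance relative to the NP40-processed vehicle, from 3 independent experiments.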

Question: What does the source list for `Nc1nc2c(ncn2[C@@H]2O[C@H](COP(=O)(O)OP(=O)(O)OP(=O)(O)O)[C@@H](O)[C@H]2O)c(=O)[nH]1` [guanosine triphosphate]?
Answer: NP40-soluble protein abundance (concentration: 0.1mM): 0.873 ± 0.045; NP40-soluble protein abundance (concentration: 0.5mM): 0.877 ± 0.074; NP40-soluble protein abundance (concentration: 1mM): 0.91 ± 0.042; NP40-soluble protein abundance (concentration: 2mM): 0.881 ± 0.081; NP40-soluble protein abundance (concentration: 4mM): 0.878 ± 0.062; NP40-soluble protein abundance (concentration: 6mM): 0.91 ± 0.087; NP40-soluble protein abundance (concentration: 8mM): 0.872 ± 0.099; NP40-soluble protein abundance (concentration: 10mM): 0.881 ± 0.065
